High-throughput results deposited in PubChem BioAssay by several laboratories.
sEH inhibitor: soluble epoxide hydrolase inhibitors, primary screen, biochemical, human sEH; Bifunctional epoxide hydrolase 2 (Homo sapiens), P34913; recombinant human sEH enzymatic activity assay; inhibition, % at 2 µM; 91,000 compounds, 0.34% hits; in the data active = inhibition above about 80%
CYP2C19 inh: blockers of cytochrome P450 2C19 activity – biochemical, luminescence, ADME assay, primary screen | P33261 | CYP2C19 Supersomes, luciferin-H EGE luminescence, 30 min | inhibition, % at 5 µM | 96,000 compounds, 21% hits;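 active = CYP2C19 inhibition above a set limit at 5 µM in the primary screen, cut at about 50% in these data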
CYP2C9 inh: blockers of cytochrome P450 2C9 activity – biochemical, luminescence, ADME assay, primary screen | CYP2C9 Supersomes, luciferin-H conversion | inhibition, % at 5 µM | 96,000 compounds, 20% hits | AID 777, 2007;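 active = blocking of liver enzyme CYP2C9 beyond about 50% at 5 µM, limit read from the data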
Target sequence (P11712 whole entry, looked up): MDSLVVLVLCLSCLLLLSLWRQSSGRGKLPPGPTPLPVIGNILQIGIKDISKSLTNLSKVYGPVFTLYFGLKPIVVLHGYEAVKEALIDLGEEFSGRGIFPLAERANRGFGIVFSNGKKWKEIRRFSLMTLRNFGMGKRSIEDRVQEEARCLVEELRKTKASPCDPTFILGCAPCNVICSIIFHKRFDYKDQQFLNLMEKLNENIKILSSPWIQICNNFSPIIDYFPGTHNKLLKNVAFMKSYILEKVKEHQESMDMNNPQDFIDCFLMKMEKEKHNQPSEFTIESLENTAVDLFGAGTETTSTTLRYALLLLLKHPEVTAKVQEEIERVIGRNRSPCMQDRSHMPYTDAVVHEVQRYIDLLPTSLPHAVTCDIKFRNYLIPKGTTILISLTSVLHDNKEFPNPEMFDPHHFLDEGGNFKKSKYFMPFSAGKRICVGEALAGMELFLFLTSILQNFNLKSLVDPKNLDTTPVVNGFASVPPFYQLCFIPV
sEH act: soluble epoxide hydrolase activators, primary screen, biochemical, human sEH | Bifunctional epoxide hydrolase 2 (Homo sapiens), P34913 | purified human sEH enzymatic activity, activator screen | activation, % at 2 µM | 91,000 compounds, 0.04% hits | AID 717, 2007; in the data active = activation above about 37%
CYP2C19 activ: human CYP2C19 activators, primary screen, biochemical, luminescence. Cytochrome P450 2C19 (Homo sapiens), P33261. recombinant CYP2C19, luciferin-H EGE luminescence; active compounds read high; 0 = fully inhibited enzyme, 1 = untreated enzyme. activation factor at 5 µM. 96,000 tested, under 10 active. AID 1025, 2008;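 active = activation factor of at least 2 at 5 µM in the primary screen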
CYP2C9 activ: human CYP2C9 activators, primary screen, biochemical, luminescence; AID 1024, 2008; recombinant CYP2C9, luciferin-H conversion; active compounds read high; factor 1 = untreated enzyme, 0 = blocked; activation factor at 5 µM; 96,000 compounds, 1.4% hits; Cytochrome P450 2C9 (Homo sapiens), P11712;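 active = activation factor of 2 or more for CYP2C9 at a 5 µM dose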
A number is an active result; 0 = inactive; - = no result given. This is a sample that favours compounds with a hit; in the whole collection about 27% have one here.

SMILES | sEH inhibitor | CYP2C19 inh | CYP2C9 inh | sEH act | CYP2C19 activ | CYP2C9 activ
COc1cc(C)c(Cl)cc1S(=O)(=O)N(C)C | 0 | 0 | 0 | 0 | 0 | 0
Nc1c(N(C(=O)Nc2ccc(Cl)c(Cl)c2)C2CCCC2)c(=O)[nH]c(=O)n1Cc1ccccc1 | 0 | 0 | 0 | 0 | 0 | 0
O=C(CSc1nnc(-c2ccco2)n1Cc1ccccc1)NC(=O)NCc1ccccc1 | 0 | 62 | 0 | 0 | 0 | 0
COc1ccc(CNC(=O)C2CCCN(S(=O)(=O)c3cnc[nH]3)C2)cc1 (centres undefined) | - | 77.6 | 0 | - | 0 | 0
CCn1c(C(=O)Nc2ccsc2C(=O)OC)cc2sc(Cl)cc21 | 0 | 0 | 0 | 0 | 0 | 0
c1ccc(-n2c(-c3ccncc3)nnc2-c2cccs2)cc1 | 0 | 71 | 54 | 0 | 0 | 0
COC(=O)C(C)Sc1nnc(Cc2cc(=O)[nH]c(=O)[nH]2)n1-c1ccc(OC)cc1 (centres undefined) | 0 | 0 | 0 | 0 | 0 | 0
CSc1ccc(-c2nnn(Cc3ccc(C)cc3)n2)cc1 | 0 | 62 | 0 | 0 | 0 | 0
COc1ccc(-c2noc(CCCOc3ccccc3)n2)cc1OC | 0 | 90.4 | 78.8 | 0 | 0 | 0
CS(=O)(=O)N(CCc1ccccc1)CC(=O)Nc1ccc2c(c1)OCO2 | 0 | 0 | 0 | 0 | 0 | 0
CCN(CC)CCN1C(=O)c2ccccc2NC1c1cc(OC)c(OC)c(OC)c1 (centres undefined) | 0 | 0 | 0 | 0 | 0 | 0
COc1ccc(-c2cc3nc(C)cc(N)n3n2)cc1 | 0 | 77 | 0 | 0 | 0 | 0
S=C(Nc1cccc(Cl)c1)Nc1ccccc1Oc1ccccc1 | 0 | 0 | 66 | 0 | 0 | 0
C=CCOC(=O)C1=C(C)NC(SCC(=O)N(CC)CC)=C(C#N)C1c1ccco1 (centres undefined) | 0 | 69 | 80 | 0 | 0 | 0
CC(=O)Nc1ccc(S(=O)(=O)NC(CC(=O)N(C)Cc2ccccc2)C(C)C)cc1 (centres undefined) | 0 | 0 | 0 | 0 | 0 | 0
O=C1CC(c2ccccc2)CN1Cc1ccccc1 (centres undefined) | 0 | 93 | 0 | 0 | 0 | 0
O=C(Nc1ccn(Cc2ccccc2F)n1)c1ccc(COc2ccc(Br)cc2)cc1 | 0 | 0 | 0 | 0 | 0 | 0
O=Cc1c(Sc2ccccc2)nc2ccccn2c1=O | 0 | 72 | 0 | 0 | 0 | 0
Cn1nc(-c2ccccc2F)c2cc(C(=O)Nc3ccc4c(c3)OCCO4)sc21 | 0 | 0 | 81.1 | 0 | 0 | 0
C/C=C/c1ccc(OCCCCN2C(=O)NC(C)(C)C2=O)c(OC)c1 | 0 | 0 | 0 | 0 | 0 | 0
COc1ccc(C2C(C(=O)NCc3ccco3)CCC(=O)N2c2ccc(OC)cc2)cc1 (centres undefined) | 0 | 0 | 0 | 0 | 0 | 0
O=C1CC(c2ccccc2)Cc2nc(N3CCc4ccccc4C3)ncc21 (centres undefined) | 0 | 0 | 63.8 | 0 | 0 | 0
COc1ccc(-c2cc(-c3ccc(OC)c(OC)c3)n[nH]2)c(O)c1 | 0 | 0 | 0 | 0 | 0 | 0
OC1CCN(c2ncnc3c2nnn3Cc2c(F)cccc2Cl)CC1 | - | 0 | 0 | - | 0 | 0
COCCNC(=O)C(C)OC(=O)c1cc2occc2n1C (centres undefined) | - | 0 | 79.7 | - | 0 | 0
SMILES | sEH inhibitor | CYP2C19 inh | CYP2C9 inh | sEH act | CYP2C19 activ | CYP2C9 activ
CC1CCc2c(sc(NC(=O)c3ccc(-c4ccccc4[N+](=O)[O-])o3)c2C#N)C1 (centres undefined) | 0 | 0 | 91 | 0 | 0 | 0
Nc1cccnc1Sc1cc(Cl)c(Cl)cc1Cl | 0 | 0 | 0 | 0 | 0 | 0
CCc1ccccc1N1CCN(S(=O)(=O)c2cc(OC)ccc2OC)CC1 | 0 | 100 | 99 | 0 | 0 | 0
Cc1ccc(CNC(=O)c2cccc(OCc3c(C)noc3C)c2)cc1 | 0 | 57.5 | 0 | 0 | 0 | 0
Cc1ccc(-c2c(C)n([O-])c3c([n+]2=O)CCCC3)o1 | 0 | 0 | 0 | 0 | 0 | 0
Fc1ccc(OCc2nnc(SCCN3CCOCC3)o2)cc1 | 0 | - | - | 0 | - | -
